The record followed here is ChEMBL document CHEMBL1157539, “Thousands of chemical starting points for antimalarial lead identification” (Nature, 2010).

By Inhibition is commonly meant the share of the control response that was lost under treatment. Read a high Inhibition as strong suppression.

The subject of this test is Plasmodium falciparum. Put plainly: GSK_TCMDC: Inhibition of Plasmodium falciparum 3D7 in whole red blood cells, using parasite LDH activity as an index of growth. Test compounds present at 2uM. It counts as functional.
Turning to `CN(CCc1ccccn1)Cc1ccc(-c2ccc(-c3nc4ccccc4[nH]3)s2)cc1`, the Inhibition is 100%.
The value for `Brc1ccsc1-c1nc(NCCC(c2ccccc2)c2ccccc2)no1` was 94%.
The compound `CC(C)CNC(=O)CN1C(=O)C(c2ccccc2)(c2ccccc2)N=C1N` came in with an Inhibition of 94%.
`O=C(/C=C/c1ccc(Cl)c(Cl)c1)N1CCC(CCCN2CCC(c3c[nH]c4ccccc34)CC2)CC1` registered an Inhibition of 100%.
Compound `Nc1nccc2ccc(-c3cccc(O)c3)cc12` showed an Inhibition of 95%.
In turn, `COc1cccc(C(=O)Nc2ccc(Oc3ccc(Cl)cc3)cc2)c1` returned an Inhibition of 92%.
The value for `NC1=NC(c2ccccc2)(c2ccccc2)C(=O)N1CC1CCC1.O=CO` was 96%; that for `O=C(O)C(F)(F)F.O=C1CCCN1CCCNCc1ccc(-c2ccc(-c3nc4cc(C(F)(F)F)ccc4[nH]3)s2)cc1` was 100%.
`COc1cc(F)c2nccc([C@@H](O)CN3CCC(NCc4ccc5c(n4)NC(=O)CS5)C(F)C3)c2c1.Cl` (stereo partly drawn): the Inhibition is reported as 87%.
Regarding `CC(C)Cc1cn(-c2nc(C(=N)N)cs2)c2cc(Cl)ccc12`, the Inhibition was found to be 100%.
The value for `Cn1nc(C(=O)N2CCC(c3[nH]ncc3Cc3ccccc3)CC2)c2ccccc2c1=O` was 95%.
Under `N#Cc1ccccc1N1CCN(C2CCC(NC(=O)c3n[nH]c4cc(C(F)(F)F)ccc34)CC2)CC1` (stereo not drawn) stands 84%; under `Cn1ccnc1CNC(=O)c1ccc(-c2cccc(-c3nc4cc(F)ccc4[nH]3)c2)cc1`, 96%.
